Source: PubChem (National Center for Advancing Translational Sciences (NCATS))
BAZ2B inh – BAZ2B (human) inhibition; AID 504333; Potency, µM (titrated, usually from 114 µM), for the others: at the top dose activity change, negative = inhibition, most hits filed as inhibitors; AlphaScreen BAZ2B-H3K14Ac peptide displacement; actives 4.4% (n = 360,000); note: % is set by controls: 0 for no effect and ±100 for the full control effect; nearly all actives have a fitted effect of over 60% in size
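Inhibition is scored as reduced AlphaScreen emission. The BAZ2B/b-H3(5-23)K14Ac complex (50 nM each) in PBS pH 7.4, 0.01% Tween-20 meets compound (up to 110 uM) for 30 min at RT before bead addition.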
PLK1 PBD block – inhibitors of human PLK1 polo-box domain binding; P53350; Plk1 PBD binding of FITC phosphopeptide, fluorescence polarization; Potency, µM, for the others: max response, negative = inhibition, actives largely listed as inhibitors; actives 2.8% (n = 360,000); AID 720504; note: series mostly up to about 57 µM; % is set by controls: 0 for no effect and ±100 for the full control effect; nearly all actives have a fitted effect of over 65% in size
HP1b chromo inh – blocks HP1-beta chromodomain binding to methylated histone tails | P83916 | Potency, µM (series often up to 114 µM), inactives show at the top dose activity change, negative = inhibition, hits mostly inhibitors | actives 0.56% (n = 390,000) | AlphaScreen HP1-beta / biotin-H3K9me3 peptide binding | AID 540317; note: nearly all actives have a fitted effect of over 70% in size
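Compound inhibition of the preformed complex between 50 nM HP1-beta and 50 nM biotinylated H3K9me3 peptide was read by AlphaScreen. Buffer was PBS pH 7.4 with 0.01% Tween-20. Incubations ran 30 min at room temperature, with 10 ug/mL donor/acceptor beads.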
L3MBTL1 inh – blocks human L3MBTL1; AlphaScreen L3MBTL1–H3K9me1 peptide binding; Potency, µM (titrated, usually from 57.1 µM), inactives show top-dose activity, negative = inhibition, usual class: inhibitors; Q9Y468; actives 0.66% (n = 230,000); note: % is set by controls: 0 for no effect and ±100 for the full control effect; nearly all actives have a fitted effect of over 60% in size
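Read-out is AlphaScreen signal from streptavidin donor and nickel chelate acceptor beads (10 ug/mL final each) bridging L3MBTL1 (50 nM) and biotinylated K9-monomethylated H3(1-15) peptide (75 nM), after 30 min compound exposure at room temperature.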
JMJD2A Tudor inh – blocks the human JMJD2A Tudor domain; O75164; AlphaScreen JMJD2A-Tudor / H3K4me3 peptide binding; Potency, µM (doses to about 114 µM), for the others: at the highest dose activity change, negative = inhibition, usual class: inhibitors; actives 4.4% (n = 390,000); AID 504339; note: % is set by controls: 0 for no effect and ±100 for the full control effect; nearly all actives have a fitted effect of over 50% in size
VDR inhibitor – inhibitors of human vitamin D receptor; P11473; VDR-SRC2-3 peptide fluorescence polarization, 2 h; Potency, µM, inactives show max response, negative = inhibition, most hits filed as inhibitors; actives 0.93% (n = 400,000); AID 504847; note: % is set by controls: 0 for no effect and ±100 for the full control effect
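Compounds are added to VDR with labelled SRC2-3 coactivator peptide and held 2 h at room temperature. Inhibition of the VDR–peptide interaction is then read as a change in fluorescence polarization.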
* hit, by the source's call; ? = inconclusive; nt = not tested or not shown; [ ] = another dose, or the depositor's remark. Only some compounds are listed: those with a hit (about 6.9% of all), similar ones and a draw of the others. Calls come from the whole dose curve; as a rule, active = well fitted curve in the direction sought with a large enough effect; inconclusive = small, poorly fitted or top-dose-only effect, or another doubt; inactive = no such curve, though single readings can be large; an effect the other way counts as inactive or inconclusive. Potency is the fitted concentration of half-maximal effect.

SMILES	BAZ2B inh	PLK1 PBD block	HP1b chromo inh	L3MBTL1 inh	JMJD2A Tudor inh	VDR inhibitor
Cc1cc(C)cc(NC(=O)C2CCN(c3nc4ccccc4nc3C(F)(F)F)CC2)c1	1.3%	nt	25.3%	nt	-9.1%	6.8%
O=c1[nH]c(CN2CCN(c3ccc(O)cc3)CC2)nc2scc(-c3ccc(Cl)cc3)c12	?	5.2%	?	?	44.7µM*	-8.7%
CCN(CC)c1ccc2cc(S(=O)(=O)c3ccc(Cl)cc3)c(=O)oc2c1	63.3%	18.9µM*	147.1%	104.0%	84.1%	9.4%
Cc1ccc(/C=C/C(=O)O)cc1S(=O)(=O)Nc1ccc(C(=O)O)cc1	-8.2%	26.7µM*	19.7%	nt	-4.4%[11.4 µM]	-7.9%
CCOc1ccc(NC(=O)c2cccc(-n3cccc3)c2)cc1S(=O)(=O)N1CCOCC1	5.01µM*	nt	nt	5.62µM*	nt	nt
O=S(=O)(c1ccccc1)N1CCN(CC(O)COc2ccc3c(c2)CCC3)CC1 (centres undefined)	-21.7%	-4.1%	2.3%	nt	-23.9%	12.5%
CCOC(=O)C1=C(N)Oc2cc(O)ccc2C1c1cccc([N+](=O)[O-])c1 (centres undefined)	39.8µM*	-6.2%	-17.1%	-14.8%	?	13.3%
CC12CC3CC(C)(C1)CC(C(=O)Nc1nn[nH]n1)(C3)C2	?	-7.1%	6.0%	6.0%	20µM*	3.0%
NC(=O)COC(=O)c1cccc(S(=O)(=O)N2CCN(c3ccccc3)CC2)c1	15.9%	-16.9%	20.3%	-18.2%	0.0%	-8.6%
Cc1csc(SCC(=O)NC(=O)NC2CCCC2)n1	-6.4%	-12.4%	35.5%	4.0%	-15.4%	10.1%
CCC12CC3CC(C1)CC(C(=O)Nc1nn[nH]n1)(C3)C2	?	-8.9%	1.7%	-4.9%	25.1µM*	5.4%
CC(C)C[C@H](NC(=O)c1nc[nH]c1C(=O)NCCNC(=O)OC(C)(C)C)C(=O)CNCCNC(=O)c1[nH]cnc1C(=O)N[C@@H](C)C(=O)OC(C)(C)C	nt	-1.0%	69.4%	2.2%	-12.4%	-7.8%
Cc1nn(CC(O)COc2ccc3c(c2)CCC3)c(C)c1C (centres undefined)	-3.9%	3.36µM*	2.5%	nt	?	-11.9%
OC(CNc1ccccc1)Cn1ccc2ccccc21 (centres undefined)	35.5µM*	-2.7%	?	-23.9%	3.98µM*	-6.7%
Cc1ccc(-n2c(-c3ccco3)n[nH]c2=S)cc1	-12.5%	-6.5%	-17.1%	11.4%	22.4µM*	-14.9%
C#CCOCCOCCOCCNc1nc(N2CCN(C(=O)[C@H]([C@@H](C)CC)n3cc([C@@H](N)CC(C)C)nn3)CC2)nc(N2CCN(C(=O)[C@H]([C@@H](C)CC)n3cc([C@@H](N)CC(C)C)nn3)CC2)n1	79.4µM*	-17.2%	6.5%	-0.6%	?	-3.5%
COc1cccc(-c2nc(CS(=O)(=O)CC(=O)Nc3cccc(C(C)=O)c3)c(C)o2)c1	?	23.8µM*	-0.3%	nt	?	?
COCCN(C(=O)CSc1nc2ccccc2s1)c1c(N)n(Cc2ccccc2)c(=O)[nH]c1=O	nt	?	-10.1%	nt	?	79.4µM*
O=C(NN=Cc1c(O)ccc2ccccc12)c1ccc2c(c1)OCO2	nt	-14.6%	36.2%	3.5%	-15.9%	-9.4%
COc1ccc(CN2CCN(Cc3c[nH]c4ccccc34)CC2)c(OC)c1	nt	-14.7%	nt	nt	nt	nt
CCOCCCn1c(SCC(=O)NCCCOC)nc2c(sc3ccccc32)c1=O	-0.8%	nt	51.5%	nt	-0.7%	-3.2%
O=C1COc2ccc(-c3csc(=Nc4ccc(OC(F)F)cc4)n3CC3CCCO3)cc2N1 (centres undefined)	?	1.9%	-15.1%	-20.7%	?	8.7%
COc1cccc(C(=O)N2CCN(Cc3cn[nH]c3-c3ccc(F)cc3F)CC2)c1	0.3%	29.9µM*	?	1.2%	?	?
COc1ccc(C2NC(=O)N(C)C3=C2C(=O)N(c2cccc(C(=O)O)c2)C3)cc1 (centres undefined)	-10.8%	nt	18.6%	nt	?	-5.8%
O=C(CSc1nnc(-c2ccc(Br)cc2)n1CCc1ccccc1)NC1CCS(=O)(=O)C1 (centres undefined)	3.4%	-13.6%	9.8%	3.9%	-12.1%	-13.1%
SMILES	BAZ2B inh	PLK1 PBD block	HP1b chromo inh	L3MBTL1 inh	JMJD2A Tudor inh	VDR inhibitor
Cc1ccc(Nc2nc(NCCO)nc3c2cnn3C)cc1Cl	20.0%	18.9µM*	13.7%	nt	?	?
C=CCNCCCCOc1ccccc1-c1ccccc1	3.6%	1.2%	12.8%	4.8%	1.7%	-12.8%
Cc1cc(C)c(C(=O)COC(=O)c2cc([N+](=O)[O-])ccc2NCCO)cc1C	?	-11.9%	10.6%	-3.0%	-22.1%	7.6%
C=CCSSSCC=C	nt	nt	nt	nt	nt	25.1µM*
Cc1ccc(CNCc2ccccc2Cl)s1	4.3%	nt	56.5%	nt	21.3%	-17.5%
CN(CC(=O)Nc1n[nH]c(=S)s1)S(=O)(=O)c1cccc2cccnc12	?	29.9µM*	?	nt	3.55µM*	-1.4%
O=[N+]([O-])c1cccc(-c2ccc(C(=S)N3CCOCC3)o2)c1	28.2µM*	-15.5%	?	-20.0%	44.7µM*	-13.2%
CN1CCN(CC(=O)Nc2nc3ccccc3s2)CC1	70.8µM*	-0.4%	?	0.0%	28.2µM*	-17.8%
Cc1cccc(NC(=O)C(=O)NCC(c2ccc3c(c2)OCO3)N2CCOCC2)c1C (centres undefined)	-9.2%	nt	12.6%[57 µM]	nt	-14.8%	-6.8%
CC(=O)Oc1ccc(/C=C2/CCc3ccccc3C2=O)cc1	-12.9%	1.7%	36.1%	-19.1%	1.7%	?
O=c1cc(-c2ccc(O)cc2)oc2c(O)c(O)c(O)c(O)c12	44.7µM*	-24.6%	?	3.16µM*	39.8µM*	-28.1%
Cc1cccc(CNc2ncncc2-c2cccnc2)c1	nt	nt	nt	nt	nt	-19.1%
c1coc(-c2nc3cc4ccccc4cc3nc2-c2ccco2)c1	nt	nt	7.94µM*	nt	7.94µM*	22.4µM*
COc1ccc(NC(=O)Cn2c(C(C)C)nc(C)cc2=O)cc1Cl	?	-7.2%	47.0%	-14.1%	-4.1%	-0.8%
C/C(=N\Nc1ccccn1)c1ccc2c(c1)OCO2	?	-2.9%	-7.5%	nt	-15.6%	-5.1%
COc1ccccc1NC(=O)C1=C(C)Nc2nnnn2C1c1cc(Br)c(O)c(OC)c1 (centres undefined)	3.8%	nt	33.4%	nt	1.0%	-6.2%
Cc1nnc(N/N=C\c2ccc(-c3cccc(C(=O)O)c3)o2)n1N	79.4µM*	-7.5%	-9.0%	?	25.1µM*	-16.9%
CC(=O)Nc1ccc(NC(=O)C(C)OC(=O)c2ccc3[nH]c(C)c(C)c3c2)cc1 (centres undefined)	-3.4%	0.5%	-7.4%	-9.1%	?	10.8%
CNC1(c2nnnn2-c2ccccc2C)CCOC(C)(C)C1 (centres undefined)	-6.2%	15µM*	7.2%	4.0%	-16.2%[11.4 µM]	22.4µM*
CCOC(=O)N1CCN(C(=O)c2ccc3c(=O)n(CC4CCCO4)c(=S)[nH]c3c2)CC1 (centres undefined)	-26.1%	-0.4%	62.1%	0.4%	50.1µM*	-1.1%
O=C(COc1ccccc1F)Nc1ccccc1OCc1cc(=O)n2ccccc2n1	-0.3%	nt	13.7%[57 µM]	nt	-7.1%	2.4%
